Pf gametocyte: late stage P. falciparum gametocyte viability inhibitors, primary screen, ATP luminescence, HTS; P. falciparum stage V gametocytes, 24 h; actives 0.065% (n = 150,000); inhibition, % at 10.9 µM;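 active = inhibition above the mean plus 3 SD of compounds within the control limits, set per campaign, cut at about 38% in these data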;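 note: 0% = DMSO wells and 100% = medium only without gametocytes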
S1P3 antag: S1P3 receptor antagonists, primary screen, cell-based. Sphingosine 1-phosphate receptor 3 (Homo sapiens), Q99500. CHO S1P3 NFAT-BLA reporter, FRET fluorescence, antagonist mode. inhibition, % at 4.98 µM. actives 0.27% (n = 170,000);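 active = inhibition above the plate cutoff, the mean inhibition of test wells on that plate plus 3 SD, cut at about 28% in these data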;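 note: cells challenged with S1P at its EC80 of 0.8 µM; blue over green emission ratio from cleaved BLA substrate after 4 h stimulation; 0% = S1P-stimulated wells and 100% = unstimulated DMSO-only wells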
S1P4 antagonist: S1P4 receptor antagonists, primary screen, cell-based | AID 1510, 2009 | Sphingosine 1-phosphate receptor 4 (Homo sapiens), O95977 | actives 0.26% (n = 220,000) | inhibition, % at 4.98 µM | S1P4-expressing cells, antagonist mode, reporter read-out; in the data active = inhibition above about 29%;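 note: 0% = wells stimulated with agonist and 100% = vehicle wells without agonist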
Target sequence (O95977 whole entry, looked up): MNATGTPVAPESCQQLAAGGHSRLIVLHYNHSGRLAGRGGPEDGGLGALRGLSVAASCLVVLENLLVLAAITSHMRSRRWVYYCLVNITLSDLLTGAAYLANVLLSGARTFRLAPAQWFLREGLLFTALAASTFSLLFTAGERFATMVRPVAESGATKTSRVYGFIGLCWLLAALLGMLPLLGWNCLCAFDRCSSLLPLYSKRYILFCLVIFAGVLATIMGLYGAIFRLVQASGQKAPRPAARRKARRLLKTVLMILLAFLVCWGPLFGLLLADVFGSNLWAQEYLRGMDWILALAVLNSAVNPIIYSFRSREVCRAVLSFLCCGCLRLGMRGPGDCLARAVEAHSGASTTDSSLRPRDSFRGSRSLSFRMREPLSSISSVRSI
Hsp70 activator: Hsp70 transcriptional activators, primary screen, cell-based, HeLa, Hsp70 promoter luciferase, luminescence, 10 µM | HeLa Hsp70 promoter luciferase reporter; scaled: vehicle 0, proteasome-inhibitor control 100% | activation, % at 10 µM | actives 0.04% (n = 200,000) | AID 1203, 2008;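 active = activation above the mean across all tested compounds plus 3 SD, cutoff set per campaign, cut at about 5.5% in these data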;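 note: 100% = MG132 at 30 µM as the positive control and 0% = DMSO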
S1P4 ag: S1P4 receptor agonists, primary screen, cell-based | Sphingosine 1-phosphate receptor 4 (Homo sapiens), O95977 | S1P4-expressing cell line, agonist reporter assay | activation, % at 4.98 µM | actives 0.35% (n = 220,000); in the data active = activation above about 11%;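 note: 0% = DMSO vehicle and 100% = reference agonist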
S1P4 antag conf: S1P4 receptor antagonists, human, confirmation, cell-based; shares compounds with S1P4 antagonist; S1P4-expressing cell line, antagonist mode, reporter read-out; inhibition, % at 4.98 µM; actives 71% (n = 520); AID 1524, 2009; in the data active = inhibition above about 30%
S1P1 antagonist: S1P1 receptor antagonists, human, counter-screen for S1P4 antagonist project, cell-based | shares compounds with S1P4 antagonist | cell-based S1P1 antagonist counterscreen, inhibition | inhibition, % at 4.98 µM | actives 37% (n = 520) | AID 1564, 2009; in the data active = inhibition above about 40%;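 note: receptor stimulated with S1P near its EC80; 0% = agonist stimulated wells and 100% = vehicle only wells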
* hit, by the source's call; . = no result shown. A selection: hits, their analogues and other compounds. The true share with any hit is near 0.83%.

SMILES	Pf gametocyte	S1P3 antag	S1P4 antagonist	Hsp70 activator	S1P4 ag	S1P4 antag conf	S1P1 antagonist
C[C@H]1CCC[C@@H](O)CCC/C=C/c2cc(O)cc(O)c2C(=O)O1	.	.	-11	0	1	.	.
COc1cc2c(cc1/C=C/[N+](=O)[O-])OCO2	.	-3	41*	3	-1	87*	23
CC1CCC/C=C/C2CC(O)CC2C(O)/C=C/C(=O)O1 (stereo not given)	.	.	47*	-1	0	83*	37
CCNC(=O)[C@H]1O[C@@H](n2cnc3c(N)ncnc32)[C@H](O)[C@@H]1O	.	3	-6	0	7	.	.
NC(=O)c1cn(C2OC(CO)C(O)C2O)c2ncnc(N)c12 (stereo not given)	.	23	72*	-1	-6	79*	42*
CN1CCN(c2nc(N)c(Br)c(Cl)n2)CC1	.	5	-15	.	1	.	.
COc1ccc(Oc2cc(NC(=O)c3nn(C)cc3[N+](=O)[O-])cc([N+](=O)[O-])c2)cc1	.	.	86*	4	0	108*	0
Cc1onc(-c2c(Cl)cccc2Cl)c1C(=O)Nc1ccc2c(C(F)(F)F)cc(=O)oc2c1	4	1	0	.	1	.	.
COC(=O)C1=C(c2ccc(OCc3ccccc3)cc2)C[C@@H]2CC[C@H]1N2C(=O)NCc1ccc([N+](=O)[O-])cc1	-34	.	.	.	.	.	.
COc1ccc(NC(=O)c2cn(CCC#N)nc2-c2cccc([N+](=O)[O-])c2)cc1	-11	-1	0	.	-3	.	.
O=C1NC(=O)C(=Cc2ccc(-c3ccc(F)cc3O)o2)C(=O)N1	2	.	.	.	.	.	.
CN1CCN(c2ccc([N+](=O)[O-])c3no[n+]([O-])c23)CC1	.	-2	49*	.	4	76*	-21
COc1ccc(NC(=O)C2C3CCC(O3)C2C(=O)O)c(OC)c1 (stereo not given)	-6	.	.	.	.	.	.

Assay outcomes deposited in PubChem BioAssay by The Scripps Research Institute Molecular Screening Center.
